{"source": "ChEMBL document CHEMBL3988442", "about": "“University of Dundee, Small-Polar-MMV Screening Library” (2021)", "note": "The campaign covered roughly 48,000 compounds. About 13,000 (27%) showed an effect of 50% or more. The list shows a part of the results."}
{"system": "Wolbachia pipientis", "assay": "Anti-Wolbachia Cell-Based Screen", "type": "functional", "design": "scale not given: in the data most compounds retested in dose-response had high values", "details": "5 µM", "units": {"Percent Effect": "%"}}
{"compound": "CC(C)CN(Cc1nc2c(cnn2C)c(=O)[nH]1)C(C)C", "Percent Effect": -8.165}
{"compound": "O=C(N1CCSCC1)C1(O)Cc2ccccc2C1", "Percent Effect": 1.421}
{"compound": "CCOC(=O)CCCNC(=O)CN1CCN(c2ncccn2)CC1", "Percent Effect": -1.703}
{"compound": "Cc1nccc(CC2COCCN(c3cnccn3)C2)n1", "note": "(stereo unspecified)", "Percent Effect": 114.6}
{"compound": "Cc1cccc2c1OCCCC2NCc1nccn1Cc1ccccc1", "note": "(stereo unspecified)", "Percent Effect": -13.33}
{"compound": "CCN(C(=O)c1nc2c(s1)CCCN2Cc1ccccc1)C(C)C", "Percent Effect": -4.382}
{"compound": "NC(=O)C(NC1CCN(CC2CCCCC2)CC1)c1ccccc1", "note": "(stereo unspecified)", "Percent Effect": -8.499}
{"compound": "Cc1cnc(C)c(N2CCC(Cc3ccccc3Cl)(C(=O)O)CC2)n1", "Percent Effect": 2.277}
{"compound": "CC(C)C(CNC(=O)Nc1cn[nH]c1)N1CCOCC1", "note": "(stereo unspecified)", "Percent Effect": 97.51}
{"compound": "OC1(Cn2ccc3ncccc32)CCN(Cc2cccs2)CC1", "Percent Effect": 107.1}
{"compound": "COc1ccc(CN2CC(O)CN(C(=O)CC(C)C)CC2=O)cc1", "note": "(stereo unspecified)", "Percent Effect": 135.2}
{"compound": "CCCOC1CCCN(Cc2nc(-c3ccc(F)cc3F)oc2C)C1", "note": "(stereo unspecified)", "Percent Effect": 11.6}
{"compound": "CCCN(CCC)C1(Cc2cc(-c3cccc(O)c3)on2)COC1", "Percent Effect": -7.184}
{"compound": "CCOC(C)c1nc(CN2CCN(c3nccc(C)n3)CC2)cs1", "note": "(stereo unspecified)", "Percent Effect": -8.527}
{"compound": "CC(O)C1CCN(C(=O)Nc2nc(-c3ccccc3)ns2)CC1", "note": "(stereo unspecified)", "Percent Effect": -6.98}
{"compound": "O=C(NCCn1cccc1)C(c1cccnc1)N1CCCC1", "note": "(stereo unspecified)", "Percent Effect": 4.567}
{"compound": "CC(C)(C)c1n[nH]c(C2CN(CCc3cccs3)CCO2)n1", "note": "(stereo unspecified)", "Percent Effect": 121.2}
{"compound": "CCOCC(=O)N1C[C@@H](NC(C)=O)[C@H](c2ccc(OC)cc2)C1", "Percent Effect": 0.296}
{"compound": "Cc1cc(N2CCCN(C(C(=O)O)c3cccc(C)c3F)CC2)ccn1", "note": "(stereo unspecified)", "Percent Effect": 1.101}
{"compound": "O=C(CCc1ccccc1Br)N1CC(S(=O)(=O)C2CCCCC2)C1", "Percent Effect": 3.843}
{"compound": "CCc1cc(N2CCC(n3cc(C(=O)NC4CC4)nn3)CC2)ncn1", "Percent Effect": -11.68}
{"compound": "Cc1nc(C(=O)N2CCN(C(=O)C3CCC3)[C@@H]3CS(=O)(=O)C[C@@H]32)cs1", "Percent Effect": 7.717}
{"compound": "CC(c1nc(C2CC2)no1)N1CCN(CC(=O)N2CCOCC2)CC1", "note": "(stereo unspecified)", "Percent Effect": 99.5}
{"compound": "Cc1cccc(NC2CCN(C(=O)Nc3cc(F)cc(F)c3)CC2)n1", "Percent Effect": -9.024}
{"compound": "CN1CCCC2(CC1)CCN(C(=O)CCc1ccccc1O)CC2", "Percent Effect": -5.541}
{"compound": "Cc1nc(Cn2c3c(ccc2=O)CC(NC(C)C)CC3)cs1.O=C(O)C(F)(F)F.O=C(O)C(F)(F)F", "note": "(stereo unspecified)", "Percent Effect": 95.6}
{"compound": "Nc1nnc(SCC(=O)NCC(O)c2ccccc2)s1", "note": "(stereo unspecified)", "Percent Effect": 7.273}
{"compound": "CCOCC1c2c(cnn2CC2CC2)CCN1Cc1nccs1.O=C(O)C(F)(F)F.O=C(O)C(F)(F)F", "note": "(stereo unspecified)", "Percent Effect": 115.2}
{"compound": "O=C(Cc1ccc(Br)cc1)N1CC(S(=O)(=O)C2CCCCC2)C1", "Percent Effect": -12.58}
{"compound": "NC1C=C(C(F)(F)F)NC=C1c1ccc(Cl)cc1", "note": "(stereo unspecified)", "Percent Effect": 102.6}
{"compound": "O=C(Cc1ccc(Br)s1)NCC(=O)Nc1cn[nH]c1", "Percent Effect": -7.073}
{"compound": "CCN1CC2(CCC1=O)CCN(C(=O)C(O)c1cccc(Cl)c1)CC2", "note": "(stereo unspecified)", "Percent Effect": -4.5}
{"compound": "COC(=O)CCc1c(C)nn(-c2nc(C)cc(=O)[nH]2)c1C", "Percent Effect": 2.472}
{"compound": "CCN(Cc1cccc2c1OCO2)CC1CCCO1", "note": "(stereo unspecified)", "Percent Effect": -5.577}
{"compound": "Cc1noc(C)c1CN1C[C@@H](N(C)Cc2ccco2)[C@H]2OCCC[C@H]21.O=C(O)C(F)(F)F.O=C(O)C(F)(F)F", "Percent Effect": 12.06}
{"compound": "O=C(NCC1CC1)[C@H]1C[C@H]2OCC[C@H]2N(Cc2ccsc2)C1", "Percent Effect": -7.335}
{"compound": "O=C(NCCc1ccncc1)c1cccnc1OCC(F)(F)F", "Percent Effect": 113.2}
{"compound": "CCc1cc(NC2CCS(=O)(=O)CC2)nc(N2CCCCC2)n1", "Percent Effect": -3.09}
{"compound": "Cc1nc(C(C)C)sc1C(=O)N(C)Cc1cnn(C)c1", "Percent Effect": -3.073}
{"compound": "CN(Cc1cccc2ncccc12)C(=O)CCC(F)(F)F", "Percent Effect": -3.963}
{"compound": "CCCc1cc(C(=O)N2CCCN(c3cccnn3)CC2)[nH]n1", "Percent Effect": -4.631}
{"compound": "CCCOc1ccc(OCCN2CCOCS2(=O)=O)cc1", "Percent Effect": -1.298}
{"compound": "CN(C)CCN1CCN(C)c2nc(-c3ccccc3)ncc2C1=O", "Percent Effect": 101.9}
{"compound": "CCc1cccc2cc(CNCCCN3CCOCC3)c(=O)[nH]c12", "Percent Effect": 109.4}
{"compound": "Cc1ccc(C2CCCN(S(=O)(=O)N3CCOCC3)C2)nc1", "note": "(stereo unspecified)", "Percent Effect": 122.5}
{"compound": "Cc1ccc(N2CC[C@H]3CN(C(=O)c4ccn(C)n4)C[C@H]3C2)nn1.O=C(O)C(F)(F)F", "Percent Effect": -19.75}
{"compound": "CC(C)c1nccn1CC1CCCN1Cc1nc2ccccc2n1C", "note": "(stereo unspecified)", "Percent Effect": -4.978}
{"compound": "COc1cccc(NC(=O)N(CCC(F)(F)F)C[C@H](O)CO)c1", "Percent Effect": -14.76}
{"compound": "CC(C)n1cnc2c1C(C(=O)N1CCCC1)N(S(C)(=O)=O)CC2", "note": "(stereo unspecified)", "Percent Effect": -12.38}
{"compound": "Cc1nccc(-c2ccccc2)c1C(=O)N1CC[C@](C)(O)[C@H](C)C1", "Percent Effect": -6.254}
{"compound": "Cc1ccc(Cl)cc1N1CCC(CNC(=O)CCn2ccnc2)C1", "note": "(stereo unspecified)", "Percent Effect": 19.22}
{"compound": "Cl.Cl.c1cnc(NCc2cncc3c2CCN(Cc2ccsc2)C3)nc1", "Percent Effect": 10.62}
{"compound": "OC(CNc1cncc(OCc2ccccc2)n1)c1ccco1", "note": "(stereo unspecified)", "Percent Effect": 3.469}
{"compound": "CN(Cc1nc(-c2ccccc2)no1)Cc1cnc(N2CCOCC2)s1", "Percent Effect": 97.7}
{"compound": "CN1CCCC1CNC(=O)c1nnn(-c2ccc(F)cc2)c1C1CC1", "note": "(stereo unspecified)", "Percent Effect": -4.807}
{"compound": "O=C(NCc1nnc2n1CCCCC2)N(Cc1ccncc1)C1CC1", "Percent Effect": -19.08}
{"compound": "CO[C@H]1C[C@@H](O)C12CCN(C(=O)CCSCc1ccc(F)cc1)CC2", "Percent Effect": 11.02}
{"compound": "CCC(=O)N1CCC(c2nc(C)c3c(n2)N(C)CCC3)CC1", "Percent Effect": 112.7}
{"compound": "CCOc1ccc(Cl)c(C(=O)N2CCN(C(=O)c3ccoc3C)CC2)n1", "Percent Effect": -0.3279}
{"compound": "CCC(=O)N(CC)C(c1cccnc1)c1ccc2c(c1)CCO2", "note": "(stereo unspecified)", "Percent Effect": -9.514}
{"compound": "O=C(Nc1cnn(CC(=O)N2CCCCO2)c1)c1ccccn1", "Percent Effect": -7.331}
{"compound": "O=C(c1ccccn1)N1CCN(c2ccc(-n3cccc3)nn2)CC1", "Percent Effect": 9.922}
{"compound": "Cc1cc(C)n(C2CCCN(C(=O)Cn3ccc(=O)n(C)c3=O)C2)n1", "note": "(stereo unspecified)", "Percent Effect": 5.694}
{"compound": "Cc1nn(CCC#N)c(C)c1[C@@H]1C=C[C@@H](NCc2cccc(Cl)c2)C1", "Percent Effect": -10.09}
{"compound": "CCOc1ccc(NC(=O)c2[nH]c(C)cc2C)cc1CO", "Percent Effect": -6.246}
{"compound": "COCC1CN(C(=O)Nc2ccc(Cl)cc2Cl)CCO1", "note": "(stereo unspecified)", "Percent Effect": -1.722}
{"compound": "CCC(CC)C(CNC(=O)Nc1ccc(OC)cc1)N1CCOCC1", "note": "(stereo unspecified)", "Percent Effect": 4.336}
{"compound": "CCN(CC)C(=O)N1CCOCC1c1c(C)nn(C)c1C", "note": "(stereo unspecified)", "Percent Effect": 7.192}
{"compound": "COC(=O)CCC(=O)N1CCC2(CN(Cc3cccc(F)c3)C2)C1", "Percent Effect": -9.48}
{"compound": "Cc1ccc(NCc2cccc3cn[nH]c23)cc1OC1CCOC1", "note": "(stereo unspecified)", "Percent Effect": 0.01014}
{"compound": "NC[C@H]1CC[C@H](C(NC(=O)CC2CCCCC2)c2ccccn2)CC1", "note": "(stereo partly specified)", "Percent Effect": 140.5}
{"compound": "NC(=O)C1CCCN1CCCc1ccc(C(F)(F)F)cc1", "note": "(stereo unspecified)", "Percent Effect": -6.15}
{"compound": "COCCn1cc(C(=O)N2CCCC2c2cc(C)no2)ccc1=O", "note": "(stereo unspecified)", "Percent Effect": -14.99}
{"compound": "CSCCCN(CCN1CCOCC1)Cc1ccco1", "Percent Effect": 114.6}
{"compound": "COc1ccc(F)c(NCc2cnn(C3CCS(=O)(=O)C3)c2)c1", "note": "(stereo unspecified)", "Percent Effect": 7.936}
{"compound": "CC(C)n1cc(C(=O)NC2CCS(=O)(=O)C2)c2ccccc2c1=O", "note": "(stereo unspecified)", "Percent Effect": 104.9}
{"compound": "Cc1cc(C)nc(C2CCCN2C(=O)c2coc(C)n2)n1", "note": "(stereo unspecified)", "Percent Effect": 95.19}
{"compound": "Nc1cc2c(nn1)CCN(C(=O)c1cccnc1Oc1ccccc1)C2", "Percent Effect": -19.15}
{"compound": "CC(C)Cc1cc(NC(=O)c2cc(Cl)c[nH]2)n(C)n1", "Percent Effect": 97.83}
{"compound": "Cc1cccc(CN2CCN(C(=O)c3cnc(C)[nH]c3=O)CC2)c1", "Percent Effect": -2.506}
{"compound": "CN1CC2(CCN(Cc3cccnc3)CC2)c2cc(F)ccc21", "Percent Effect": 3.699}
{"compound": "Cc1ccc(CC(NC(=O)CN(C)C2CC2)c2ccccn2)cc1", "note": "(stereo unspecified)", "Percent Effect": -26.42}
{"compound": "CCC(CO)N(Cc1ccccn1)C(=O)c1cccc(C#N)c1", "note": "(stereo unspecified)", "Percent Effect": -13.95}
{"compound": "CC1(C)[C@H]2CC=C(CN3CCCn4nc(CCC(=O)O)cc4C3)[C@@H]1C2", "Percent Effect": 1.513}
{"compound": "CC(C)CN1CC(O)CN(C(=O)c2cccc(C(F)(F)F)c2)CC1=O", "note": "(stereo unspecified)", "Percent Effect": 93.47}
{"compound": "O=C(O)C1(Oc2ccc3c(c2)OCO3)CCN(C2CCOCC2)CC1", "Percent Effect": 140.6}
{"compound": "CSC(C)C(=O)N1CCN(CCO)CC1", "note": "(stereo unspecified)", "Percent Effect": -9.9}
{"compound": "COCCC(=O)N1CCN(CC2CC2)c2ncccc2C1", "Percent Effect": -45.17}
{"compound": "CC(C)c1nc(N2CCC(N3CCCC(O)C3)CC2)c2cnn(C)c2n1", "note": "(stereo unspecified)", "Percent Effect": 109.7}
{"compound": "CN1CC(=O)N(c2cccc(F)c2)CC12CCN(Cc1ccsc1)C2.O=C(O)C(F)(F)F.O=C(O)C(F)(F)F", "note": "(stereo unspecified)", "Percent Effect": 7.196}
{"compound": "Cc1ccccc1C1CCCN(C(=O)c2c[nH]c(=O)c(Cl)c2)C1", "note": "(stereo unspecified)", "Percent Effect": 0.979}
{"compound": "O=C(CCc1cc2n(n1)CCN(Cc1ncc[nH]1)C2)N1CCCC1", "Percent Effect": 6.822}
{"compound": "Cn1c(SCC(=O)NC(C)(C#N)C2CC2)nc2ccccc21", "note": "(stereo unspecified)", "Percent Effect": -4.187}
{"compound": "Cc1c(F)cccc1S(=O)(=O)NCCN.Cl", "Percent Effect": -3.419}
{"compound": "CC(C)CNc1nc2c(cc1C(=O)NCC1CC1)CCNCC2", "Percent Effect": 3.893}
{"compound": "CCC1=NN2C(=N)/C(=C\\c3cccn3-c3ccc(Br)cc3)C(=O)N=C2S1", "Percent Effect": 83.94}
